# Out of some 350,000 compounds screened, about 2,400 (0.69%) were called active. The sample holds actives, similar compounds and a random draw of the others, so the mix is not that of the screen. Unmarked numbers belong to inactive results. Cut-off read from the data, not from the text of the source: active = inhibition above about 41%; inconclusive = no clear call, values can overlap the other calls; inactive = below that.
# Assay: EBV LMP1-driven NF-kappaB luciferase reporter inhibitors, primary screen, cell-based, luminescence, single point (AID 504558);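 note: 0% = neutral control wells and 100% = reference inhibitor control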
# Conditions: LMP1-induced NF-kappaB luciferase reporter cells, at 12.5 µM, hits give high values
row,SMILES,inhibition
1,CC1(c2cccc(N)c2)OCCO1,-20.7%
2,CCNC(=S)NNC(=O)c1ccc2ncccc2c1,7.73%
3,Cn1nc(N)c2ncc(C(Cl)(Cl)Cl)nc21,1.82%
4,NC(=O)c1sc2nc3c(c(-c4ccccc4)c2c1N)CCC3,44.3% (active)
5,C[C@H](CO)N1C[C@H](C)[C@@H](CN(C)Cc2ccc3c(c2)OCO3)OCc2cnnn2CCCC1=O,4.06%
6,CCN1C(=O)[C@H]2[C@@H](c3ccccc3)N[C@]3(CCCN(Cc4ccc(C)cc4)C3=O)[C@H]2C1=O,-1.4%
7,COc1ccccc1NC(=O)c1ccc2nc(N3C(=O)CCC3=O)sc2c1,-13.5%
8,C#Cc1cc(N2CCN(C(=O)c3ccoc3)CC2)n2nc(-c3cccc(Cl)c3)cc2n1,53.9% (active)
9,CCOc1cc(/C=N/NC(=O)c2c(C)nc3ccc(Cl)cn23)ccc1O,-8.3%
10,CC(C)OC(=O)c1ccc(NCc2cc(O)ccc2O)cc1Cl,72.4% (active)
11,CC(C)(C)N(Cc1ccccc1)C(=O)c1ccncc1,11.5%
12,CC(C)CC1C(=O)N(Cc2cn(CC3CCCCC3)nn2)CCS(=O)(=O)N1Cc1ccc(-c2ccc(Cl)cc2)cc1 (stereo not given),5.31%
13,CCn1cc(C(=O)N2CCN(Cc3ccc4c(c3)OCO4)CC2)c2cc(OC)c(OC)cc2c1=O,-0.487%
14,CN1CCn2cnc(C(=O)NCC(=O)OC(C)(C)C)c2C1=O,6.74%
15,O=C(c1cccs1)N1CCN(Cc2ccc3c(c2)OCO3)CC1,2.81%
16,Cc1ccsc1C(=O)OCC(=O)Nc1cccc(F)c1,-4.47%
17,COc1cc(C)c(CN2CCN(C(=O)CCC(=O)c3ccc(C)s3)CC2)cc1OC,-18.3%
18,C[C@@H]1CN([C@H](C)CO)C(=O)CCCn2nncc2CO[C@@H]1CN(C)S(=O)(=O)c1cccc(C#N)c1,1.72%
19,COc1cccc(OCC(=O)NCCS(=O)(=O)N2CCN(c3ccccc3)CC2)c1,1.31%
20,CCc1noc(C)c1C(=O)OCC(=O)c1ccc(NC(=O)CC(C)C)cc1,7.07%
21,CCN1C(=O)[C@H]2[C@@H](c3ccc(C(F)(F)F)cc3)N[C@]3(CCCN(Cc4ccc(Br)cc4)C3=O)[C@H]2C1=O,33.7%
22,O=C(CN1C(=O)c2ccccc2S1(=O)=O)N1CCc2ccccc21,71.7% (active)
23,CC(C)C1CCN(C(=O)C2CCC(=O)N(C3CCCCCC3)C2)CC1 (stereo not given),-25.4%

row,SMILES,inhibition
1,CCCCCCNC(=O)O[C@H]1CN(C(=O)OC(C)C)N(C(=O)OC(C)C)[C@@H]2CN(S(=O)(=O)c3ccc(C)cc3)C[C@]12O,-5.81%
2,COc1ccc(C(=O)Nc2ccccc2C(=O)N/N=C/c2ccc(O)c(OC)c2)cc1,66.5% (active)
3,Cc1ccc(-c2ccc(CN3C(C(C)C)C(=O)N(Cc4cn(CCC5OCCCO5)nn4)CCS3(=O)=O)cc2)cc1 (stereo not given),3.16%
4,COc1ccc(NC(=O)N(C)C[C@H]2Oc3ncc(C#C[C@@H](C)O)cc3C(=O)N([C@H](C)CO)C[C@H]2C)cc1,3.12%
5,O=C(O)C(=Cc1ccc([N+](=O)[O-])cc1)CCc1ccccc1,2.53%
6,Cc1ccc(-c2cn3cc(C)ccc3n2)cc1,82% (active)
7,Cc1cc(-n2nc(C)cc2C)n2ncc(-c3ccccc3)c2n1,-21%
8,CC1CCN(C(=O)CSc2nnc(-c3ccco3)n2N)CC1,-6.21%
9,Cc1cc(C)n(-c2c(F)c(F)c(COC(=O)c3ccccc3)c(F)c2F)n1,-9.15%
10,COc1cc(SC)ccc1C(=O)NNC(=O)C1COc2ccccc2O1 (stereo not given),3.35%
11,Cc1ccc(CS(=O)(=O)c2ncc(Cl)c(C(=O)Nc3nnc(C)s3)n2)cc1,85.8% (active)
12,C/C(=N\NC(=O)c1ccccc1F)c1ccccn1,48.6% (active)
13,O=C(Nc1ccc(N2CCN(C(=O)C3CC3)CC2)cc1)c1cccs1,4.6%
14,Cc1cc2ccccc2n1CCC(=O)O,2.51%
15,O=C(C1=C[C@H](c2coc3ccccc3c2=O)C[C@H](OCc2ccc(CO)cc2)O1)N1CCOCC1,-1.64%
16,C[C@H]1CN([C@@H](C)CO)C(=O)CCCn2nncc2CO[C@@H]1CN(C)Cc1ccc(Oc2ccccc2)cc1,8.56%
17,CCOC(=O)c1[nH]c2ccccc2c1N=C(C)N(CC)CC,0.352%
18,O=C(CSc1c2c(nc3ccc(Cl)cc13)CCCC2)NCc1ccco1,19.1%
19,COc1ccccc1NC(=O)C(CC(=O)O)Cc1cc(C)cc(C)c1 (stereo not given),-13.3%
20,O=C(N/N=C/C=C/c1ccco1)c1cccs1,-24.5%
21,c1ccc(C(=NNc2nc3ccccc3s2)c2ccccn2)cc1,79.1% (active)
22,COc1cccc(NC(=O)Nc2ccc(F)cc2)c1,-3.33%
23,CCOc1ccc(NC(=O)c2cc(C)nc3ccccc23)cc1,-0.28%

row,SMILES,inhibition
1,Cc1nc2ccccn2c(=O)c1NC(=O)c1ccc(Br)o1,1.95%
2,O=C(C1=C[C@H](c2ccc(C(F)(F)F)cc2)C[C@H](OCc2ccc(CO)cc2)O1)N1CCN(Cc2ccccc2)CC1,-10.6%
3,O=C(Cn1ccc([N+](=O)[O-])n1)NCc1cccs1,-5.11%
4,Cc1ccc([C@H]2N[C@]3(CCCN(Cc4ccccc4)C3=O)[C@H]3C(=O)N(Cc4ccccc4)C(=O)[C@@H]23)cc1,4.09%
5,C[C@H]1CN([C@@H](C)CO)C(=O)c2cc(-c3ccccc3F)cnc2O[C@H]1CN(C)C(=O)C1CCOCC1,-4.67%
6,CCn1c(SCC(=O)N2CCCC2=O)nc2ccccc21,6.54%
7,Nc1cccc(OCCCCCOc2cccc(N)c2)c1,-19.1%
8,Cc1cc(=O)[nH]c(=S)[nH]1,80.5% (active)
9,CC(C)CCNC(=O)CC1C(=O)N(Cc2ccccc2)C(C)c2nc3ccccc3n21 (stereo not given),48.7% (active)
10,C=CCNc1cnn(-c2ccc(C)cc2)c(=O)c1Cl,-12.1%
11,CCCCN1C[C@H](c2ccc(Br)cc2)[C@@H](CC(=O)Nc2ccc(Br)cc2)C1=O,1.53%
12,Cc1ccsc1C(=O)OCC(=O)c1cc(C)n(CC2CCCO2)c1C (stereo not given),63.2% (active)
13,CCOC(=O)c1c(C)[nH]c(C)c1C(=O)COC(=O)/C=C/c1cccc([N+](=O)[O-])c1,7.29%
14,CC(/C=N/NC(=O)c1cc(-c2ccc3ccccc3c2)n[nH]1)=C\c1ccco1,-39.1%
15,O=C(C[C@H]1C[C@H]2c3cc(NS(=O)(=O)c4ccc(F)cc4)ccc3O[C@H]2[C@H](CO)O1)NCc1cc(F)ccc1F,4.21%
16,O=C(NN=Cc1ccc2c(c1)CCC2)c1ccccc1O,-10.8%
17,Cc1csc(SCC(=O)Nc2ccc(C)c(S(=O)(=O)N(C)C)c2)n1,-5.08%
18,Oc1ccc(N2CCN(C(=S)NCc3ccccc3)CC2)cc1,50.7% (active)
19,CC1CN(C(=O)c2cccc(NS(=O)(=O)c3ccc(Br)cc3)c2)CC(C)O1 (stereo not given),0.834%
20,Cc1ccccc1NC(=O)Cc1nc(COC(=O)C(C)(C)Oc2ccc(Cl)cc2)cs1,-2.11%
21,O=C1CCCN2N=C(SCC(=O)Nc3ccc(Br)cc3)SC2=N1,46.9% (active)
22,CNC(=O)C[C@H]1C(=O)N(Cc2ccccc2)C[C@@H]1CSC,-2.82%
23,OC(COc1ccccc1)CN1CCN(c2cccc(Cl)c2)CC1 (stereo not given),46.9% (active)

row,SMILES,inhibition
1,C[C@@H]1CN([C@H](C)CO)C(=O)c2cc(Br)cnc2O[C@@H]1CN(C)Cc1cncnc1,-0.147%
2,NC(=O)C1(Nc2ccc([N+](=O)[O-])cc2)CCCC1,58.8% (active)
3,COc1ccc(OC)c(/C=C/C(=O)OCC(=O)Nc2ccc3c(c2)OCCO3)c1,0.837%
4,CCCn1c(N)c(C(=O)CSc2nnc(Cc3cccs3)n2C2CC2)c(=O)[nH]c1=O,0.699%
5,CCN(CC)C(=O)C1=C(C)N(Cc2ccc(OC)cc2)C(=O)C(CC(=O)NCCCCc2ccccc2)C1 (stereo not given),-3.18%
6,Cc1ccc(OCCCC(=O)Nc2ccc3c(c2)OCCO3)cc1,8.28%
7,COc1ccc(OC)c(NC(=O)C2CCCN2S(=O)(=O)c2ccc3c(c2)CC(C)N3C(C)=O)c1 (stereo not given),1.47%
8,Cc1ccc(C(=O)N2CCCc3ccccc32)c(Cl)c1,6.82%
9,CN(CCO)c1ccc(/C=N/Nc2nncc3ccccc23)cc1,45.7% (active)
10,C[C@@H]1CN([C@@H](C)CO)C(=O)c2cc(Br)cnc2O[C@H]1CN(C)Cc1ccc(-c2ccccc2)cc1,-10.5%
11,O=C(COc1ccc(Cl)cc1Cl)N/N=C/c1ccccn1,19.3%
12,Cc1cccc(NC(=O)c2nc(S(=O)(=O)Cc3ccccc3)ncc2Cl)c1,19.5%
13,O=C(COC(=O)c1ccccc1C(=O)N1CCN(c2ccccc2)CC1)NCc1ccccc1,-5.9%
14,O=C(OC12CC3CC(CC(C3)C1)C2)c1ccc(NCc2cc(O)ccc2O)cc1,44.1% (active)
15,O=C(/C=C\c1ccc2c(c1)OCO2)NC1(C(=O)Nc2ccc3c(c2)OCCO3)CCCCC1,-3.03%
16,Cc1nonc1C(=O)N/N=C/c1ccc(O)cc1,-10.7%
17,COc1ccc(C(CNC(=O)c2ccc(OCc3cscn3)cc2)N2CCCC2)cc1 (stereo not given),-12%
18,CCCc1cc(=O)oc2c(C)c(O)c(CN3CCCCC3)cc12,5.86%
19,CCc1ccc(CN(C)C(=O)CCc2nnc(-c3ccc(-c4ccccc4)cc3)o2)nc1,5.34%
20,Nc1ccc(S(=O)(=O)NC(=O)c2ccccc2)cc1,5.43%
21,CC(C)n1cnc2c(Nc3cccc(Cl)c3)nc(N(CCO)CCCO)nc21,-2.02%
